# Results from PubChem BioAssay (Tox21).
# Results filed as inconclusive are left out. Entries that show only a call come without a potency. A number with no mark means an inactive call. Calls of active or inactive are those of the source. The call rests on the fitted dose curve; in most records, active means well fitted curve in the direction sought with a large enough effect in the repeat runs; inconclusive means weak or mixed curves; inactive means no such curve, though single readings can be large; an effect the other way counts as inactive or inconclusive.
# Tests used:
# [1] = biological target: Nuclear receptor subfamily 1 group I member 2 (Homo sapiens) (UniProt O75469); assay: CYP3A4 induction through human pregnane X receptor (PXR) by small molecules, qHTS assay (AID 1346984); further: nearly all actives have a fitted effect of over 40% in size
# Outline: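 Cells (DPX-2; HepG2 with PXR element plus CYP3A4-promoter luciferase) settled 5hr, then were treated 24hr at 37C. A 3hr, 3uM-final Luciferin-IPA step preceded luminescence measurement with One-Glo.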
# [2] = biological target: Nuclear receptor subfamily 1 group I member 2 (Homo sapiens) (UniProt O75469); assay: Human pregnane X receptor (PXR) activation by small molecules, qHTS assay (AID 1346985); further: nearly all actives have a fitted effect of over 40% in size
# Outline: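 DPX-2 cells (HepG2 co-transfected with a PXR response element and a CYP3A4-promoter luciferase construct) were seeded at 2,000 per well, rested 5 hr at 37C, then exposed to DMSO-dissolved compounds for 24 hr. Activation was read as luciferase luminescence.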
# [3] = biological target: Cytochrome P450 2D6 (Homo sapiens) (UniProt P10635); assay: Cytochrome P450 Family 2 Subfamily D Member 6 (CYP2D6) small molecule antagonists: luciferase reporter qHTS assay (AID 1671196); further: nearly all actives have a fitted effect of over 50% in size; further: potency means the concentration at half of the fitted maximal effect; on activity change, negative = inhibition: series mostly up to about 120 µM
# Outline: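 Room-temperature luminescent CYP2D6 activity assay: compound preincubated 10 min with enzyme–substrate mix, NADPH-initiated reaction 1 h, detection reagent 20 min before reading.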
# [4] = biological target: Cytochrome P450 2C19 (Homo sapiens) (UniProt P33261); assay: Cytochrome P450 Family 2 Subfamily C Member 19 (CYP2C19) small molecule antagonists: luciferase reporter qHTS assay (AID 1671197); further: nearly all actives have a fitted effect of over 65% in size; further: potency means the concentration at half of the fitted maximal effect; on activity change, negative = inhibition: series mostly up to about 120 µM
# Outline: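 Compounds were tested on CYP2C19 activity via proluciferin conversion to luciferin. The 37C, 1 h reaction followed NADPH addition; detection reagent stopped it.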
# [5] = biological target: Cytochrome P450 1A2 (Homo sapiens) (UniProt P05177); assay: Cytochrome P450 Family 1 Subfamily A Member 2 (CYP1A2) small molecule antagonists: luciferase reporter qHTS assay (AID 1671199); further: nearly all actives have a fitted effect of over 50% in size; further: potency means the concentration at half of the fitted maximal effect; on activity change, negative = inhibition: series mostly up to about 120 µM
# Outline: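 Room-temperature CYP1A2 reaction with proluciferin substrate: compounds added from DMSO, 10 min preincubation, NADPH regeneration for 1 h. Luciferin detection reagent then added; luminescence recorded as RLU.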
# [6] = biological target: Voltage-gated inwardly rectifying potassium channel KCNH2 (Homo sapiens) (UniProt Q12809); assay: Human Ether-a-go-go-Related Gene (hERG) channel small molecule antagonists: fluorescence cell-based qHTS assay (AID 1671200);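 further: hERG-expressing U2OS cells given a thallium stimulus after FluxOR II dye loading; series mostly up to about 77 µM; nearly all actives have a fitted effect of over 50% in size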
# Outline: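 Thallium served as the potassium surrogate; its influx into dye-loaded U2OS cells carrying the channel was measured by fluorescence over 2 min.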
# [7] = biological target: Cytochrome P450 3A4 (Homo sapiens) (UniProt P08684); assay: Cytochrome P450 Family 3 Subfamily A Member 4 (CYP3A4) small molecule antagonists: luciferase reporter qHTS assay (AID 1671201); further: nearly all actives have a fitted effect of over 50% in size; further: potency means the concentration at half of the fitted maximal effect; on activity change, negative = inhibition: series mostly up to about 120 µM
# Outline: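 Relative luminescence units after 20 min with luciferin detection reagent served as read-out. Beforehand, CYP3A4 turned over a proluciferin substrate for 1 h at room temperature with NADPH regeneration, following 10 min compound preincubation.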
# [8] = biological target: Cytochrome P450 2C9 (Homo sapiens) (UniProt P11712); assay: Cytochrome P450 Family 2 Subfamily C Member 9 (CYP2C9) small molecule antagonists: luciferase reporter qHTS assay (AID 1671198); further: nearly all actives have a fitted effect of over 50% in size; further: potency means the concentration at half of the fitted maximal effect; on activity change, negative = inhibition: series mostly up to about 120 µM
# Outline: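 P450-Glo proluciferin substrate with CYP2C9 enzyme; 10 min RT preincubation, then NADPH regeneration 1 h at 37C; luciferin detection reagent 20 min RT, luminescence in relative luminescence units.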
# Chain of Voltage-gated inwardly rectifying potassium channel KCNH2 (Homo sapiens) (Q12809 whole entry, looked up): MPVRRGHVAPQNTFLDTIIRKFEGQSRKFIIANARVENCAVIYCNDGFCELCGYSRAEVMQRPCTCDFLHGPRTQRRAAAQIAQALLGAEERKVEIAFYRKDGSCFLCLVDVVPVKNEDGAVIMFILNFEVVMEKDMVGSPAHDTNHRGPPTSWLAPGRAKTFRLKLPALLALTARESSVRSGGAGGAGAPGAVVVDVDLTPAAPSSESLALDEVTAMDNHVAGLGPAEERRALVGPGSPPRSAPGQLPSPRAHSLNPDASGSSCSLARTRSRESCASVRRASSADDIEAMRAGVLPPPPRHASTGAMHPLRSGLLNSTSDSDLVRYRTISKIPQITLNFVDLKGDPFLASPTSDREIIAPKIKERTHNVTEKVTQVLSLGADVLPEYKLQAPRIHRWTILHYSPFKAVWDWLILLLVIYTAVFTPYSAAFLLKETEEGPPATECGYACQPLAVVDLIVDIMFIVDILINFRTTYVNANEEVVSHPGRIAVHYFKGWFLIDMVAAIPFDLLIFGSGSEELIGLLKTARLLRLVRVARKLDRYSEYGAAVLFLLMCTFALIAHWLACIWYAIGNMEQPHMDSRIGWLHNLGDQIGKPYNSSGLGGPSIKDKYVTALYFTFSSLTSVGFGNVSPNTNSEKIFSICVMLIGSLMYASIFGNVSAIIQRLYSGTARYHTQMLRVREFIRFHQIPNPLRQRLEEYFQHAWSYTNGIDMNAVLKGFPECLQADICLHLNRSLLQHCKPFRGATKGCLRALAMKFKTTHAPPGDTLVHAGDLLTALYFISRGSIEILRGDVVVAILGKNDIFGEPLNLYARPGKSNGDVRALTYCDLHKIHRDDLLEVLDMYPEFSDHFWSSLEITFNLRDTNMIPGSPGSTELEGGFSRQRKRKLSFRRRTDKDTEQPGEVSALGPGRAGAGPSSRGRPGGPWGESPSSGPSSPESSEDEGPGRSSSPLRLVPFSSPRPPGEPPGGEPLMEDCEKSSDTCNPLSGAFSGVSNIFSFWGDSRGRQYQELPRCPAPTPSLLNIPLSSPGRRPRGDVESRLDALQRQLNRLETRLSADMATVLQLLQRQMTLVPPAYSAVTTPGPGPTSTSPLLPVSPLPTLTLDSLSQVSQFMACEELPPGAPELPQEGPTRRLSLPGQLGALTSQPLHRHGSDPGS
# Chain of Cytochrome P450 3A4 (Homo sapiens) (P08684 whole entry, looked up): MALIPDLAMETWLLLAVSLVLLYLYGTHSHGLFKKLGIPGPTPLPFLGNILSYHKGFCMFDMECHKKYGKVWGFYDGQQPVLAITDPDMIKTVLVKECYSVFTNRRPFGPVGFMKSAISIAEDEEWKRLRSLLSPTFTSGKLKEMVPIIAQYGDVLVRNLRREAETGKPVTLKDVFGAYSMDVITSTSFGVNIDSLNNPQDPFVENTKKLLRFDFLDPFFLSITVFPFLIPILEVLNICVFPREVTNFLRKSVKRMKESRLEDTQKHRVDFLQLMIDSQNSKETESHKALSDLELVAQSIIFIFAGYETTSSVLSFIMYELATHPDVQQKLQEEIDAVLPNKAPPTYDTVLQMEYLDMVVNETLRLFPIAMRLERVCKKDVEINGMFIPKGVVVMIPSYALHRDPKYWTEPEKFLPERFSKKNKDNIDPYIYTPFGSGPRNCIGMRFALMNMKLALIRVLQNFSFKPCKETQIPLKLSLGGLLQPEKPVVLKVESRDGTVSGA
# Chain of Cytochrome P450 1A2 (Homo sapiens) (P05177 whole entry, looked up): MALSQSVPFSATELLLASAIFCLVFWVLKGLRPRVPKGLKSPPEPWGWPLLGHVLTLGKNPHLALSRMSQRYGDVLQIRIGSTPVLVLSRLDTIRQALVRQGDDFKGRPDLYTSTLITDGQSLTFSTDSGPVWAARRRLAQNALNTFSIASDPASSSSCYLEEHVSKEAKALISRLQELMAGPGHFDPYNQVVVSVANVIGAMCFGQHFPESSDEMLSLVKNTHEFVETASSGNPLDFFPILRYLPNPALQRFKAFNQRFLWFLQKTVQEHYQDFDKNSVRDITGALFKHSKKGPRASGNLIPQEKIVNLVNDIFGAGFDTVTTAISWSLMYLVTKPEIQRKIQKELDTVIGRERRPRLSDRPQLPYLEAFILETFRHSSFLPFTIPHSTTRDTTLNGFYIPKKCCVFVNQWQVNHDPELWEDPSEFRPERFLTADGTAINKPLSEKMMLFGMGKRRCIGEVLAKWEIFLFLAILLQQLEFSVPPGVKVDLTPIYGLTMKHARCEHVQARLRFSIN
# Chain of Cytochrome P450 2C9 (Homo sapiens) (P11712 whole entry, looked up): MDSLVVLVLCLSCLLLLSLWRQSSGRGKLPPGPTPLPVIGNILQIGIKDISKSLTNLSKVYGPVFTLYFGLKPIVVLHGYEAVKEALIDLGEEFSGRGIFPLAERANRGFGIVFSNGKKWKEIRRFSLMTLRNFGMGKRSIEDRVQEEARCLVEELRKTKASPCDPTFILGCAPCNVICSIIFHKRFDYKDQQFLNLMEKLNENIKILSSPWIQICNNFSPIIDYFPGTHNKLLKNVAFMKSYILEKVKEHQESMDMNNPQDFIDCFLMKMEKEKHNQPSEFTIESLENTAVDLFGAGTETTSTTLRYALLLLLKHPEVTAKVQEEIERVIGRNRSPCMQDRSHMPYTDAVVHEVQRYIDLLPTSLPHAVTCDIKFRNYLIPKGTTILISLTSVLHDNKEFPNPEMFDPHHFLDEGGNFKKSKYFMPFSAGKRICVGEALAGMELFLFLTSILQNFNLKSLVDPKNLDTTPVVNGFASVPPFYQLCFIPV
# Chain of Cytochrome P450 2D6 (Homo sapiens) (P10635 whole entry, looked up): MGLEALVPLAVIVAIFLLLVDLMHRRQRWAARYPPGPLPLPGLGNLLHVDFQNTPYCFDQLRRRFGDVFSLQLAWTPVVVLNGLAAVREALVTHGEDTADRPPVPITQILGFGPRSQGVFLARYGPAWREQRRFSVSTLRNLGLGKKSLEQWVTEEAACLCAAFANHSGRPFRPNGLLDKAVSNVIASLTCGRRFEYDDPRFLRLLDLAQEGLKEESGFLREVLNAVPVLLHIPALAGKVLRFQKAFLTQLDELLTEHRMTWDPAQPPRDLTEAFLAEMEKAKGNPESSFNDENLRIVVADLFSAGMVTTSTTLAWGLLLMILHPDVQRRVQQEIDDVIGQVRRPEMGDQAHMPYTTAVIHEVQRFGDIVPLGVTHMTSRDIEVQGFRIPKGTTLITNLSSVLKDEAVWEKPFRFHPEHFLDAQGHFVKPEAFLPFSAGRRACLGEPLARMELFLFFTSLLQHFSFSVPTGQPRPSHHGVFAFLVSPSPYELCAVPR
# Chain of Cytochrome P450 2C19 (Homo sapiens) (P33261 whole entry, looked up): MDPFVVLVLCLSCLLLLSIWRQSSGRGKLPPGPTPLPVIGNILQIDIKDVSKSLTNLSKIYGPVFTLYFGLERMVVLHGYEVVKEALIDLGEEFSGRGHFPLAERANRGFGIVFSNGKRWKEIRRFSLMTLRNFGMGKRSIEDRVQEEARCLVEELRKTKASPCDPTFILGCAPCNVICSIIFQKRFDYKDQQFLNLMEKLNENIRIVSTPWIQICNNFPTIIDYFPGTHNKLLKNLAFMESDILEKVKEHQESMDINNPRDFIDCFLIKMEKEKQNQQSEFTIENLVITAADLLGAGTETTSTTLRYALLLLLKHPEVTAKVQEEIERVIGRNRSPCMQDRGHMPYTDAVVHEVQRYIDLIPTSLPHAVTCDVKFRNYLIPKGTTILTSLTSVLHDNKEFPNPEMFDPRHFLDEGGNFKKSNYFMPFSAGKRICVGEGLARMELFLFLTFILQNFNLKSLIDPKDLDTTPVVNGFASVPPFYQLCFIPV
smiles,measurement,setting,value
CC(=O)Nc1ncc([N+](=O)[O-])s1,outcome,[1],inactive
same,Potency,[2],inactive
same,Potency,[3],inactive
same,Potency,[4],inactive
same,Potency,[5],15.5 µM (active)
same,Potency,[6],inactive
same,Potency,[7],inactive
F[Si-2](F)(F)(F)(F)F,outcome,[1],inactive
same,Potency,[2],inactive
same,Potency,[3],inactive
same,Potency,[4],inactive
same,Potency,[8],inactive
same,Potency,[5],inactive
same,Potency,[6],inactive
same,Potency,[7],inactive
NS(=O)(=O)c1cc2c(cc1Cl)NC(CC1CCCC1)NS2(=O)=O (stereo unspecified),outcome,[1],inactive
same,Potency,[2],inactive
same,Potency,[3],inactive
same,Potency,[4],inactive
same,Potency,[8],inactive
same,Potency,[6],inactive
Cc1oc(=O)oc1CN1CCN(c2cc3c(cc2F)c(=O)c(C(=O)O)c2n3C(C)S2)CC1 (stereo unspecified),outcome,[1],inactive
same,Potency,[2],inactive
same,Potency,[3],inactive
same,Potency,[4],inactive
same,Potency,[8],inactive
same,Potency,[5],inactive
same,Potency,[6],inactive
same,Potency,[7],inactive
O=c1[nH]c(=O)c2[nH]c(=O)[nH]c2[nH]1,outcome,[1],inactive
same,Potency,[2],inactive
same,"activity change, negative = inhibition",[3],-9.18% [at 10.5 µM]
same,"activity change, negative = inhibition",[4],-2.11% [at 10.5 µM]
same,"activity change, negative = inhibition",[8],10.1% [at 10.5 µM]
same,"activity change, negative = inhibition",[5],-28.5% [at 10.5 µM]
same,"activity change, negative = inhibition",[6],-12.8% [at 6.97 µM]
same,"activity change, negative = inhibition",[7],20% [at 10.5 µM]
NS(=O)(=O)c1ccc(Cl)c(S(N)(=O)=O)c1,outcome,[1],inactive
same,Potency,[2],inactive
same,Potency,[8],inactive
same,Potency,[6],inactive
same,Potency,[7],inactive
Nc1ccc(S(=O)(=O)NC(=O)c2ccccc2)cc1,outcome,[1],inactive
same,Potency,[2],inactive
same,Potency,[4],inactive
same,Potency,[5],inactive
same,Potency,[6],inactive
same,Potency,[7],inactive
C=C[Si](C)(C)O[Si](C)(C)C=C,Potency,[3],inactive
same,Potency,[4],inactive
same,Potency,[8],inactive
same,Potency,[5],inactive
same,Potency,[6],inactive
same,Potency,[7],inactive
CC(=O)c1ccc2c(c1)CCCC2,Potency,[3],inactive
same,Potency,[4],79.6 µM (active)
same,Potency,[8],inactive
same,Potency,[5],35.6 µM (active)
same,Potency,[6],inactive
same,Potency,[7],inactive
C=CCOCC(CO)(COCC=C)COCC=C,Potency,[3],inactive
same,Potency,[4],0.717 µM (active)
same,Potency,[8],7.17 µM (active)
same,Potency,[5],25.5 µM (active)
same,Potency,[6],inactive
same,Potency,[7],10.1 µM (active)
CC1(N)CCC(C(C)(C)N)CC1 (stereo unspecified),Potency,[3],20 µM (active)
same,Potency,[4],inactive
same,Potency,[8],inactive
same,Potency,[5],inactive
same,Potency,[6],inactive
same,Potency,[7],inactive
C[CH2][Ge]([Cl])([CH2]C)[CH2]C,Potency,[3],inactive
same,Potency,[4],inactive
same,Potency,[8],inactive
same,Potency,[5],inactive
same,Potency,[6],inactive
same,Potency,[7],inactive
CCCOC(=O)CCCCC(=O)OCCC,Potency,[3],inactive
same,Potency,[4],20 µM (active)
same,Potency,[8],20 µM (active)
same,Potency,[5],22.4 µM (active)
same,Potency,[6],inactive
same,Potency,[7],inactive
CCCCOC(=O)C(=O)OCCCC,Potency,[3],inactive
same,Potency,[4],inactive
same,Potency,[8],inactive
same,Potency,[5],inactive
same,Potency,[6],inactive
same,Potency,[7],inactive
CCCCCCCCCCCCC,Potency,[3],inactive
same,Potency,[4],inactive
same,Potency,[8],inactive
same,Potency,[5],inactive
same,Potency,[6],inactive
same,Potency,[7],inactive
O=C1NC2NC(=O)NC2N1 (stereo unspecified),Potency,[3],inactive
same,Potency,[4],inactive
same,Potency,[8],inactive
same,Potency,[5],35.6 µM (active)
same,Potency,[6],inactive
same,Potency,[7],inactive
CC(C)CCC(=O)CCC(C)C,Potency,[3],inactive
same,Potency,[4],inactive
same,Potency,[8],inactive
same,Potency,[5],39.9 µM (active)
same,Potency,[6],inactive
same,Potency,[7],inactive
CCCCCCCCCCCCOC(C)=O,Potency,[3],inactive
same,Potency,[4],inactive
same,Potency,[8],inactive
same,Potency,[5],inactive
same,Potency,[6],inactive
same,Potency,[7],inactive
CC(=O)OC(C)(C)Cc1ccccc1,Potency,[3],inactive
same,Potency,[4],inactive
same,Potency,[8],inactive
same,Potency,[5],inactive
same,Potency,[6],inactive
same,Potency,[7],inactive
COC(/C=C(\C)CCC=C(C)C)OC,Potency,[3],inactive
same,Potency,[4],inactive
same,Potency,[8],inactive
same,Potency,[5],inactive
same,Potency,[6],inactive
same,Potency,[7],inactive
Cc1nc(C)nc(N2C[C@@H](C)N(c3ccnc([C@@H](C)O)n3)[C@@H](C)C2)n1,Potency,[3],inactive
same,Potency,[4],inactive
same,Potency,[8],inactive
same,Potency,[5],inactive
same,Potency,[6],inactive
same,Potency,[7],inactive
CC(C)SCc1ccco1,Potency,[3],inactive
same,Potency,[4],inactive
same,Potency,[8],inactive
same,Potency,[5],inactive
same,Potency,[6],inactive
same,Potency,[7],inactive
O=C(O)CCNC(=O)c1ccccc1,Potency,[3],inactive
same,Potency,[4],inactive
same,Potency,[8],inactive
same,Potency,[5],inactive
same,Potency,[6],inactive
same,Potency,[7],inactive
Nc1ccnc(=O)[nH]1,Potency,[3],inactive
same,Potency,[4],inactive
same,Potency,[8],inactive
same,Potency,[5],inactive
same,Potency,[6],inactive
same,Potency,[7],inactive
CCCCCCCCCCC,Potency,[3],inactive
same,Potency,[4],inactive
same,Potency,[8],79.6 µM (active)
same,Potency,[5],inactive
same,Potency,[6],inactive
same,Potency,[7],inactive
CCCCCCCCCCCCCC(=O)OC,Potency,[3],inactive
same,Potency,[4],inactive
same,Potency,[8],inactive
same,Potency,[5],inactive
same,Potency,[6],inactive
same,Potency,[7],inactive
Nc1cc(Cl)cc(S(=O)(=O)O)c1O,Potency,[3],inactive
same,Potency,[4],41 µM (active)
same,Potency,[8],20.6 µM (active)
same,Potency,[5],inactive
same,Potency,[6],inactive
same,Potency,[7],inactive
CO[Si](CCCCl)(OC)OC,Potency,[3],31.2 µM (active)
same,Potency,[4],39.3 µM (active)
same,Potency,[8],39.3 µM (active)
same,Potency,[5],inactive
same,Potency,[6],inactive
same,Potency,[7],3.51 µM (active)
c1ccccc1,Potency,[3],inactive
same,Potency,[4],inactive
same,Potency,[8],inactive
same,Potency,[5],inactive
same,Potency,[6],inactive
same,Potency,[7],inactive
COc1ccc(OC)c(NC(=O)CC(C)=O)c1,Potency,[3],31.7 µM (active)
same,Potency,[4],15.9 µM (active)
same,Potency,[8],31.7 µM (active)
same,Potency,[5],15.9 µM (active)
same,Potency,[6],inactive
same,Potency,[7],22.4 µM (active)
